# Reference: ChEMBL document CHEMBL3988442, “University of Dundee, Small-Polar-MMV Screening Library” (2021)
# Molecular target: AMP-activated protein kinase, AMPK (Homo sapiens) (UniProt P54646+O43741+P54619+Q9UGJ0+Q9Y478+Q13131+Q9UGI9)
# Experiment: AMP-dependent Kinase enzyme assay. An in vitro enzyme assay that detects ADP turnover that is directly proportional to AMPK activity. This uses naive AMPK that is activated during the assay with MK-8722
# Type: functional
# Set-up: scale not given: direction of the effect not stated beside the values
# Conditions: 30 µM
row,Compound,Percent Effect [%]
1,CCn1cc(Br)c(C(=O)NCc2cccnc2)n1,-1.81
2,CCNC(=O)N1CCCCC1CCO (stereo not given),-0.623
3,Cc1ccc(CN2Cc3c(C(=O)N(C)C)nn(C)c3C2)s1,-24.4
4,COc1ccc(-n2ccc(C(=O)N3CCC(C(N)=O)C3)n2)cc1 (stereo not given),-1.34
5,CC(C)(C)C(=O)NCCC(=O)NC(C)(C)c1ccc2c(c1)OCCO2,12.2
6,Cn1ncc2c(NCCOc3ccc(F)cc3)nc(C3CCCC3)nc21,12.7
7,O=C(CCc1ccsc1)NCC1CCN(c2ccccc2)C1 (stereo not given),-4.41
8,CC(NC(=O)COc1nc(C(C)(C)C)no1)c1ccco1 (stereo not given),5.6
9,CCOCCN1CCN(Cc2nnc(C3CC3)o2)CC1CC (stereo not given),-18
10,Cc1nccc(CNC(=O)NCCOc2ccc(F)c(F)c2)n1,-0.557
11,COC[C@]12COC[C@H]1CN(Cc1cc(OC)cc(OC)c1)C2,-1.96
12,CN(C)CC(=O)N1CCC2(CC1)CN(c1ccsc1)C(=O)CO2,3.11
13,COc1ccc(-c2nnc(SC(C)C(=O)NC3CC3)[nH]2)c(OC)c1 (stereo not given),1.94
14,Cc1cc(NC(=O)CCN2CCCC2Cn2cncn2)no1 (stereo not given),1.01
15,CCN(CC)c1ccc(C(=O)NCc2cccnc2-n2cncn2)cn1,-12.6
16,O=C(c1ccco1)N1CCOCC2(C1)CN(c1ccccc1)C(=O)CO2 (stereo not given),5.75
17,O=C(Cc1ccc2c(c1)CCO2)N1CCCCC1Cn1cccn1 (stereo not given),0.878
18,CCCc1cc(=O)[nH]c2nnc(SCC(=O)NCc3ccc(C)cc3)n12,-0.135
19,CCc1cnc(CN(C(C)=O)C2CCN(CCc3cnn(C)c3)C2)o1 (stereo not given),-1.21
20,Cc1nc(C)n(CC2CCCN(CCc3ccncc3)C2)n1 (stereo not given),0.226
